High-throughput results as filed in PubChem BioAssay.
Sampled rows, rich in hits. Any-hit rate of the full collection: about 21%.
SARS PLpro yeast-1: SARS-CoV PLP inhibition in yeast. 0.19% of 330,000 active. S. cerevisiae expressing SARS-CoV PLpro, growth rescue. AID 485353. Potency, µM (doses to about 32.9 µM), hits mostly activators; calls by dose curve; also: nearly all actives have a fitted effect of over 55% in size
Pf growth 48h: inhibits P. falciparum growth in the first generation, 48 h | P. falciparum luciferase growth in erythrocytes, 48 h | 5.9% of 310,000 active | Potency, µM (titrated, usually from 28.7 µM), hits mostly inhibitors
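Cell-based growth assay: transgenic P. falciparum expressing firefly luciferase, cultured in red cells within RPMI 1640 containing 0.5% w/v Albumax, 24 mM bicarbonate and gentamycin. A drop in luciferase activity indicates inhibition.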
Shiga inhibitor: inhibitors of Shiga toxin in Vero cells; Vero cells, Shiga toxin protein synthesis inhibition reporter; inhibition, % at 38.7 µM; 9.2% of 290,000 active; in the data active = inhibition mostly above about 28%, no sharp cut-off; inactive = mostly below about 43%
CHX counter: counter-screen hit for Shiga toxin inhibitors, cycloheximide; 12% of 300,000 active; max response, %; cell reporter, cycloheximide protein synthesis inhibition counterscreen; in the data active = max response mostly above about 13%, no sharp cut-off; inactive = mostly below about 14%; also: read at 38.3 µM for the half of the compounds with a filed dose
Pf growth 96h: inhibits malaria parasite growth, 96 h | P. falciparum luciferase reporter growth, 96 h | Potency, µM (doses to about 28.7 µM), actives largely listed as inhibitors | 6.9% of 320,000 active | AID 504834
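Plates of compound plus infected erythrocytes (2% hematocrit, 0.05% parasitemia final) incubate 96 hours, 37 C, 5% CO2. Detection reagent added; reduced luminescence from the parasites' luciferase reporter flags inhibition.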
NS1 inh: influenza NS1 inhibition | 0.4% of 270,000 active | Potency, µM (doses to about 46.1 µM); calls by dose curve; also: actives are rising curves; nearly all actives have a fitted effect of over 50% in size
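Recovery from NS1-induced slow growth read by OD600 in budding yeast switched to galactose assay medium (pH 6.0, -URA) at 1:100 dilution. Compound 23 nl per well; the matching strain lacking NS1 serves as control.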
SARS PLpro yeast-2: Validates SARS-CoV PLpro inhibitor hits in yeast | shares compounds with SARS PLpro yeast-1 | 19% of 1,000 active | yeast expressing SARS-CoV PLpro, growth phenotype rescue | calls only; call rule not given here
A number is an active result; i = inactive; ? = inconclusive; nt = no result shown; + = active, no number. Unless noted, calls follow the shape of the dose curve; as a rule, active = well fitted inhibition curve with a large enough effect; inconclusive = small, poorly fitted or top-dose-only effect, or another doubt; inactive = no such curve, though single readings can be large or run the other way.

SMILES	SARS PLpro yeast-1	Pf growth 48h	Shiga inhibitor	CHX counter	Pf growth 96h	NS1 inh	SARS PLpro yeast-2
C#CC[N+]1(CC#Cc2ccc(C)cc2)CCCCC1	20µM	1.65µM	i	i	?	i	i
Cc1cc(C)c(NC(=O)CSc2nnc(-c3ccccn3)n2N)c(Cl)c1	i	i	i	i	i	i	nt
CCN(CC)Cc1c(C(=O)N/N=C/c2ccc(C)o2)nnn1-c1nonc1N	i	i	i	i	i	i	nt
CCCn1c(N)c(C(=O)CSc2n[nH]c(-c3ccc(C)cc3)n2)c(=O)[nH]c1=O	i	?	nt	nt	i	nt	nt
COc1cccc(C(=O)NC(=S)NCc2ccco2)c1	?	i	40.3	22.9	3.7µM	i	+
O=C(/C=C/c1ccccc1Cl)c1ccccc(=O)c1O	?	5.22µM	88.9	64.8	3.7µM	i	+
Cc1cc(C)nc(SCc2ccc(C(=O)N/N=C/c3cccc(O)c3O)cc2)n1	3.2µM	10µM	i	17	4.7µM	i	+
CCOc1cc(C=C(C(=O)OC)C(=O)OC)ccc1OCc1ccc([N+](=O)[O-])cc1	i	?	i	i	i	i	nt
COc1ccc(OC)c(/C=C/C(=O)N2CCCc3ccccc32)c1	i	i	i	i	?	nt	nt
COc1ccc(C(C(=O)NC2CCCC2)N(CCCO)C(=O)c2snc(C(N)=O)c2N)cc1 (stereo not drawn)	i	i	i	i	i	i	nt
Cc1ccc(C)c(/C=C/C(=O)c2ccccc(=O)c2O)c1	3.55µM	4.15µM	52.2	111.1	1.47µM	i	i
NC(=O)c1ccc(Oc2ccc(Cl)c3ccccc23)c([N+](=O)[O-])c1	4.47µM	i	i	i	i	i	?
COc1ccc(CCNC(=O)C2(C)CCC(=O)N2Cc2ccc(F)cc2Cl)cc1OC (stereo not drawn)	i	i	i	i	?	i	nt
C[n+]1cn(/N=C/c2ccccc2)c2ccccc21	?	?	i	i	13.1µM	?	i
CCn1c(SCC(=O)N2CCCCC2)nc2c(c1=O)SCC2	i	?	i	i	?	i	nt
COc1ccc(NC(=O)N2CCC(n3nnc4cc(C)ccc43)CC2)cc1	?	?	i	i	?	i	i
O=C(Nc1ccccc1Cl)c1cccc(COc2cc(Cl)ccc2Cl)c1	?	nt	50.9	41.6	i	i	i
COc1ccc(N(CC(=O)NC(C)(C)C)S(=O)(=O)c2ccccc2)cc1OC	i	nt	i	i	?	i	nt
Nc1c(C(=O)N/N=C/c2ccc(OCc3ccccc3)cc2)cnn1-c1ccccc1	i	i	i	i	i	i	nt
Cc1ccccc1-c1nnn(CC(=O)NCc2ccc3c(c2)OCO3)n1	i	i	i	i	i	i	nt
COc1ccc(-c2cnnc(N/N=C/c3ccc(O)cc3)n2)cc1	i	i	i	i	i	nt	nt
Cc1ccc(C)c(/C=N/NC(=S)NCCc2ccccc2)c1	nt	nt	i	i	i	i	?
CC(C)c1ccc(NC(=O)CN2C(=O)NC3(CCCC3)C2=O)cc1	3.5µM	i	i	i	i	i	i
O=C1CCN(S(=O)(=O)c2ccccc2)CCN1CCOCc1ccc(Cl)cc1	i	i	i	i	i	i	nt
CCN(CC)S(=O)(=O)c1cccc(-c2nc3n(n2)Cc2ccccc2-3)c1	i	i	i	i	i	i	nt
SMILES	SARS PLpro yeast-1	Pf growth 48h	Shiga inhibitor	CHX counter	Pf growth 96h	NS1 inh	SARS PLpro yeast-2
Cc1cc(C)nc(SSc2nc(C)cc(C)n2)n1	i	?	i	i	?	i	nt
COc1ccc(CCNC(=O)Cn2nnc(-c3ccccc3F)n2)cc1OC	?	nt	i	i	?	i	i
CN(C)C(Cc1ccccc1)C(=O)c1ccc(-c2ccccc2)cc1 (stereo not drawn)	3.2µM	nt	i	i	?	i	i
COc1ccc2oc(C(=O)Nc3nc4ccc(S(C)(=O)=O)cc4s3)c(C)c2c1	i	?	nt	nt	i	nt	nt
CCCN1C/C(=C/c2ccc3c(c2)OCO3)C(=O)/C(=C/c2ccc3c(c2)OCO3)C1	14µM	i	i	i	1.9µM	i	i
O=C(CN1CC(c2ccccc2)CC1=O)N/N=C/c1cc(Br)ccc1O (stereo not drawn)	10µM	i	i	i	i	i	+
O=C(COC(=O)CC1CCCC1)Nc1cccc(F)c1	?	i	nt	nt	i	nt	i
O=C(c1ccc(S(=O)(=O)N2CCCC2)cc1)N1CCCCCC1	i	?	i	i	i	i	nt
CCN(CC)S(=O)(=O)c1cccc(C(=O)N/N=C(\C)c2ccc(O)cc2O)c1	3.55µM	i	i	i	?	nt	i
C/C(CC(c1ccccc1)c1c(O)c2ccccc2oc1=O)=N\NC(N)=S (stereo not drawn)	11µM	?	i	i	10µM	i	i
COCCNC(=S)N/N=C(\C)c1ccc(OC)cc1	22.4µM	i	i	i	i	i	+
O=C1/C(=C/c2cccs2)Sc2ccccc21	i	?	i	i	?	i	nt
COc1cccc(/C=N/NC(=O)c2nc(-c3ccccc3)cc(-c3ccccc3)n2)c1O	11.2µM	i	i	14.9	i	?	+
CN(C)C(=O)/C(=C\c1ccc(-c2cccc([N+](=O)[O-])c2)o1)NC(=O)c1ccccc1	i	?	i	i	i	nt	nt
Cc1ccc(-c2csc3ncnc(NCCC(=O)O)c23)cc1C	i	i	i	i	i	i	nt
Cc1ccc(N2CN(Cc3ccco3)CNC2=S)c(C)c1	?	?	i	i	?	i	?
O=C(N/N=C/c1ccccn1)C(O)c1ccccc1 (stereo not drawn)	i	i	i	i	i	i	nt
COc1ccccc1CC(=O)NN1C(=O)c2ccccc2C1=O	i	i	i	i	i	i	nt
O=C(NCC1CCS(=O)(=O)C1)Oc1ccccc1 (stereo not drawn)	i	i	i	i	i	i	nt
Cn1cc2ccc([N+](=O)[O-])cc2n1	i	i	i	i	i	i	nt
N/N=C(\c1ccccc1)c1cc(Br)ccc1N	i	?	i	i	?	i	nt
CCC(C)n1c(O)c(/C=N/NC(=O)c2ccncc2)c(=O)[nH]c1=S (stereo not drawn)	11.2µM	i	i	i	i	i	i
CNC(=S)NCCc1ccc(OC)c(OC)c1	i	i	i	i	i	i	nt
Cc1sc(NC(=O)CSc2nc(N)cc(N)n2)c(C#N)c1C	i	i	i	i	i	i	nt
O=c1[nH]c(=O)c2ccccc2o1	nt	i	nt	nt	i	nt	nt
SMILES	SARS PLpro yeast-1	Pf growth 48h	Shiga inhibitor	CHX counter	Pf growth 96h	NS1 inh	SARS PLpro yeast-2
Cc1ccc(C(=O)Cn2c(NCCO)nc3ccccc32)cc1	?	i	i	i	?	i	nt
CC(=O)Nc1ccc(-c2csc(N/N=C\c3ccncc3)n2)cc1	i	?	i	i	?	i	nt
CC(C)(CNC(=O)c1sc2cc(Cl)ccc2c1Cl)N1CCOCC1	i	?	nt	nt	?	nt	nt
CCCCOC(=O)c1ccc(NC(=S)NC(=O)c2c(Br)c(C)nn2C)cc1	i	i	i	i	?	i	nt
CCN(CC)C(=O)c1cccc(NC(=O)C2CCN(C(=O)c3cccs3)CC2)c1	i	nt	nt	nt	nt	nt	nt
Fc1ccccc1OCCCCCN1CCCC1	2.51µM	?	i	i	i	i	i
